Experiment [1] can be described thus: qHTS of pediatric cancer cell lines to identify multiple opportunities for drug repurposing: Confirmatory screen for Rh18 cells (AID 1347125). Note: nearly all actives have a fitted effect of over 55% in size. Note: potency is the fitted concentration of half-maximal effect. The method in brief: (§1)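 Cells (500-1,000/well) in growth media were settled 5 h at 37 degrees C, then given compounds for 48 h. Viability was read as CellTiter-Glo luminescence. Primary runs used MIPE at 11 points (0.78 nM-46 µM) and NPC at 8 points (0.59 nM-46 µM); follow-ups used 11 points.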

The nature of experiment [2]: qHTS of pediatric cancer cell lines to identify multiple opportunities for drug repurposing: Confirmatory screen for Saos-2 cells (AID 1347127). Note: potency is the fitted concentration of half-maximal effect; nearly all actives have a fitted effect of over 60% in size. In outline: as §1
Experiment [3] is described as follows: qHTS of pediatric cancer cell lines to identify multiple opportunities for drug repurposing: Confirmatory screen for OHS-50 cells (AID 1347128).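 Note: compound exposure lasted 48 h at 37 degrees C; nearly all actives have a fitted effect of over 55% in size.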 Note: potency is the fitted concentration of half-maximal effect. The method in brief: as §1
A short description of experiment [4]: qHTS of pediatric cancer cell lines to identify multiple opportunities for drug repurposing: Confirmatory screen for SK-N-SH cells (AID 1347129).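 Note: cells exposed to compound for 48 h before viability read; nearly all actives have a fitted effect of over 60% in size.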 Note: potency is the fitted concentration of half-maximal effect. In outline:
as §1

Experiment [5] in a line: qHTS of pediatric cancer cell lines to identify multiple opportunities for drug repurposing: Confirmatory screen for Rh30 cells (AID 1347126). Note: nearly all actives have a fitted effect of over 55% in size. Note: potency is the fitted concentration of half-maximal effect. In outline:
as §1

The test system of experiment [6] is Zika virus NS2B-NS3 protease. Kind of experiment: Primary screen GU AMC qHTS for Zika virus inhibitors (AID 1347154). Note: nearly all actives have a fitted effect of over 70% in size. Note: potency is the fitted concentration of half-maximal effect. In outline:
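Unlinked Zika NS2B hydrophilic domain/NS3 protease domain noncovalent complex (25 nM final) in 10 mM Tris-HCl pH 8.0, 0.01% Tween 20, with AMC peptide substrate. Fluorescence (ex 340, em 450 nm) change over 15 min, room temperature; percent inhibition fitted to 4-parameter Hill equation.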

The target of another experiment is Furin (Homo sapiens) (UniProt P09958). Kind of experiment: Furin counterscreen qHTS for Zika virus inhibitors (AID 1347149).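 Note: purified recombinant full-length human furin enzyme at 5 nM; fluorescence gain from furin cutting a BOC-RVRR-AMC peptide substrate over 15 min; top concentration of the series differs between compounds; nearly all actives have a fitted effect of over 70% in size.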 In outline: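 Counterscreen measures cleavage of 2 microM BOC-RVRR-AMC, below its ~15 microM Km, by 5 nM full-length human furin at pH 7.0 after a 15-min compound preincubation. Inhibition derives from the 15-min fluorescence increase at 37C.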

Experiment [7] concerns Zika virus NS2B-NS3 protease (linked construct). Kind of experiment: Confirmatory screen NINDS AMC qHTS for Zika virus inhibitors (AID 1347152). Note: potency is the fitted concentration of half-maximal effect; nearly all actives have a fitted effect of over 70% in size. In outline: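 Linked NS2B-NS3 protease, 1 nM, in 10 mM Tris-HCl pH 8.0, 0.01% Tween 20; compounds preincubated 15 min at room temperature. Nle-KRR-AMC 10 microM (Km 18.3 µM); 15-min fluorescence change (340/450 nm) fitted to 4-parameter Hill.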

Records with an inconclusive call do not appear. The source made the active and inactive calls. Calls come from the whole dose curve; as a rule, active = well fitted curve in the direction sought with a large enough effect; inconclusive = small, poorly fitted or top-dose-only effect, or another doubt; inactive = no such curve, though single readings can be large; an effect the other way counts as inactive or inconclusive. Starred links: 1 amine or outer side, 2 acyl side, 3 side chain; linkers in the order of their positions; H or OH if unused. Positions of bridges follow the written chain, without caps; N, C: chain ends. Non-standard residues stand in square brackets, D forms with d. Residues, ends and D or L forms follow the SMILES beside them. Chains are numbered I, II in the order given. Actinocin(9to1) = Cc1c2oc3c(C)ccc(C(=O)[*:1])c3nc-2c(C(=O)[*:2])c(N)c1=O; NMeV = CN[CH](C(=O)O)C(C)C; Sar = CNCC(=O)O

Furin (Homo sapiens), sequence (P09958 whole entry, looked up): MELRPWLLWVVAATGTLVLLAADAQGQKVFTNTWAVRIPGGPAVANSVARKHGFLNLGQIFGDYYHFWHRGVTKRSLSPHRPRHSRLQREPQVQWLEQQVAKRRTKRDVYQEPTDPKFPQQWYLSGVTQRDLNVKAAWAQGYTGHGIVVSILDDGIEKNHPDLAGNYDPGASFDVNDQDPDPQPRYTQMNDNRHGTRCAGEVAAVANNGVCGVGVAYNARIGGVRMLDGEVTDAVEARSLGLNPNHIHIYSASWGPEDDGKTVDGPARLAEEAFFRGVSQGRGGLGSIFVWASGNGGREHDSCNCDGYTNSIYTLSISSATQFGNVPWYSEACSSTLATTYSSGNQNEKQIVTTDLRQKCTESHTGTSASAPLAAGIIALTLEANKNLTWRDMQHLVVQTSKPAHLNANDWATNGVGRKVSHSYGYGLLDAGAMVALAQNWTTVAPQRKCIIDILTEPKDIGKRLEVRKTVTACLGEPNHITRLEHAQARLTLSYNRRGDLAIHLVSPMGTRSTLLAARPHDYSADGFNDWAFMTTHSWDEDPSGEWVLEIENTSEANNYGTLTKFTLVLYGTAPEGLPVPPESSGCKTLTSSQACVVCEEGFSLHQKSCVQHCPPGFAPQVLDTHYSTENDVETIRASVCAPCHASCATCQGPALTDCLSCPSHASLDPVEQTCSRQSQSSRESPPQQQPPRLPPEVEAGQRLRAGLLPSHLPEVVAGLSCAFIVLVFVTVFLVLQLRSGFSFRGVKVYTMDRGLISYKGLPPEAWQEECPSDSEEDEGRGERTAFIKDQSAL

With `C=CC(=O)Nc1cccc(Nc2nc(NC3CCC(N(C)C)CC3)nc3c2ncn3C(C)C)c1` (configuration not stated), the Potency is 657 nM (active) in experiment [1], 1650 nM (active) in experiment [2], 2080 nM (active) in experiment [3] and 2960 nM (active) in experiment [4].
Consider `COc1cc([C@@H]2c3cc4c(cc3[C@@H](O[C@@H]3O[C@@H]5CO[C@@H](c6cccs6)O[C@@H]5[C@H](O)[C@@H]3O)[C@H]3COC(=O)[C@H]23)OCO4)cc(OC)c1O`, for which the Potency is 1310 nM (active) in experiment [1], 1310 nM (active) in experiment [5] and 3320 nM (active) in experiment [4]. Besides, the Potency result in experiment [6] is “inactive”.
`Cc1c2oc3c(C)ccc(C(=O)NC4C(=O)NC(C(C)C)C(=O)N5CCCC5C(=O)N(C)CC(=O)N(C)C(C(C)C)C(=O)OC4C)c3nc-2c(C(=O)NC2C(=O)NC(C(C)C)C(=O)N3CCCC3C(=O)N(C)CC(=O)N(C)C(C(C)C)C(=O)OC2C)c(N)c1=O` (configuration not stated) (I: TVP[Sar][NMeV] / II: TVP[Sar][NMeV]; ester I:1-I:C, II:1-II:C; linker I:N-II:N via Actinocin(9to1); configuration not given here): the figures for the Potency in experiment [1], in experiment [3] and in experiment [4] were 29.3 nM (active), 36.9 nM (active) and 18.7 nM (active), respectively. The Potency result in experiment [5] and in experiment [6] was “inactive” throughout.
With `Cc1cnc(Nc2ccc(CN3CCOCC3)cc2)nc1Nc1cccc(S(=O)(=O)NC(C)(C)C)c1`, the Potency is 9270 nM (active) in experiment [1], 5220 nM (active) in experiment [3] and 5260 nM (active) in experiment [4]. In addition, the Potency entry in experiment [5] and in experiment [6] was “inactive” each time.
On to `CN[C@@H]1C[C@H]2O[C@@](C)([C@H]1OC)n1c3ccccc3c3c4c(c5c6ccccc6n2c5c31)C(=O)N[C@H]4O`, for which the Potency in experiment [1] is 1470 nM (active); in experiment [2] it was 585 nM (active); in experiment [3], 585 nM (active); in experiment [4], 332 nM (active); in experiment [7], 19200 nM (active); in experiment [6] it was 21500 nM (active). Besides, the Potency result in the experiment with Furin (Homo sapiens) is “inactive”.
Turning to `CC(=O)[C@]1(O)Cc2c(O)c3c(c(O)c2[C@@H](O[C@H]2C[C@H](N)[C@@H](O)[C@H](C)O2)C1)C(=O)c1ccccc1C3=O`, the Potency in experiment [1] is 6570 nM (active); in experiment [3], 1310 nM (active); in experiment [4] it was 209 nM (active). Moreover, the Potency entry in experiment [5] and in experiment [6] was “inactive” each time.
`COc1ccc(C[C@@H](C)[C@@H](C)Cc2ccc(OC)c(OC)c2)cc1OC`: the Potency result in experiment [1], in experiment [5], in experiment [4] and in experiment [6] was “inactive” in each case.
As to `COc1cccc2c1C(=O)c1c(O)c3c(c(O)c1C2=O)C[C@@](O)(C(=O)CO)C[C@@H]3O[C@H]1C[C@H](N)[C@@H](O)[C@H](C)O1`, the Potency in experiment [1] is 585 nM (active); in experiment [2], 293 nM (active); in experiment [3], 1470 nM (active); in experiment [4] it was 332 nM (active).
Consider `CC(C)C[C@H](NC(=O)CNC(=O)c1cc(Cl)ccc1Cl)B1OC(=O)CC(CC(=O)O)(C(=O)O)O1` (some centres not stated), for which the Potency was 369 nM (active) in experiment [1], 2330 nM (active) in experiment [5] and 585 nM (active) in experiment [3]. Besides, the Potency entry in experiment [4] and in experiment [6] was “inactive” throughout.
Consider `O=C(NCc1ccccc1)[C@H](Cc1ccccc1)NC(=O)[C@@H]1O[C@@H]1C(=O)NCCc1ccc(O)cc1`, for which the Potency result in experiment [1], in experiment [5], in experiment [3], in experiment [4] and in experiment [6] was “inactive” in each case.
In the case of `Cn1cc(-c2cnn3c(N)c(Br)c([C@H]4CCCNC4)nc23)cn1`, the Potency result in experiment [1] and in experiment [6] was “inactive” in each case. Further, the Potency was 3690 nM (active) in experiment [5] and 18700 nM (active) in experiment [4].
With `COC1=C2C[C@@H](C)C[C@H](OC)[C@@H](O)[C@@H](C)C=C(C)[C@H](OC(N)=O)[C@@H](OC)C=CC=C(C)C(=O)NC(=CC1=O)C2=O`, the Potency in experiment [1] was 2080 nM (active); in experiment [5] it was 1310 nM (active); in experiment [3], 4650 nM (active); in experiment [4] it was 2350 nM (active). For the same compound, the Potency result in experiment [6] was “inactive”.
As to `CO[C@@H]1[C@@H](O)[C@H](O)[C@@H](n2c3c(Cl)cccc3c3c4c(c5c6cccc(Cl)c6[nH]c5c32)C(=O)NC4=O)O[C@@H]1CO`, the Potency was 6570 nM (active) in experiment [1], 2610 nM (active) in experiment [3] and 2640 nM (active) in experiment [4]. Further, the Potency result in experiment [5] and in experiment [6] was “inactive” each time.
Turning to `CC(=O)O[C@H]1C[C@@H]2CC[C@H]3[C@H]4C[C@H]([N+]5(C)CCCCC5)[C@@H](OC(C)=O)[C@@]4(C)CC[C@@H]3[C@@]2(C)C[C@H]1N1CCCCC1`, the Potency in experiment [1] was 10400 nM (active); in experiment [5], 8270 nM (active); in experiment [3] it was 16500 nM (active); in experiment [4] it was 20900 nM (active). In experiment [6], the Potency result was “inactive”.
For the compound `COc1cccc2c1C(=O)c1c(O)c3c(c(O)c1C2=O)C[C@@](O)(C(=O)CO)C[C@@H]3O[C@H]1C[C@H](N)[C@H](OC2CCCCO2)[C@H](C)O1` (some centres not stated), the Potency in experiment [1] is 18500 nM (active); in experiment [3], 14700 nM (active); in experiment [4], 4690 nM (active). Besides, the Potency result in experiment [5] and in experiment [6] was “inactive” throughout.
For the compound `COc1cccc2c1C(=O)c1c(O)c3c(c(O)c1C2=O)C[C@@](O)(C(C)=O)C[C@H]3O[C@H]1C[C@H](N)[C@H](O)[C@H](C)O1`, the Potency in experiment [1] is 2610 nM (active); in experiment [3] it was 2080 nM (active); in experiment [4] it was 662 nM (active). The Potency entry in experiment [5] and in experiment [6] was “inactive” each time.

These data come from PubChem BioAssay (NCATS).
